Screening data deposited in PubChem BioAssay by The Scripps Research Institute Molecular Screening Center.
PAFAH1B2 inh: inhibitors of human PAFAH1B2; 340,000 compounds, 1.2% hits; recombinant PAFAH1B2, FP-rhodamine activity probe, fluorescence polarization; inhibition, % at 3.39 µM; P68402;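 active = inhibition above the mean of all tested compounds plus 3 SD, cut at about 24% in these data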
pPAFAH inh: inhibitors of human plasma PAF acetylhydrolase (pPAFAH); Q13093; 330,000 compounds, 1.5% hits; inhibition, % at 3.39 µM; recombinant pPAFAH, FP-rhodamine probe fluorescence polarization; AID 463082;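 active = inhibition above the mean inhibition across the screen plus 3 SD, cut at about 25% in these data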;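 note: inhibitors block binding of the rhodamine activity-based probe so polarization drops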
Target sequence (Q13093 whole entry, looked up): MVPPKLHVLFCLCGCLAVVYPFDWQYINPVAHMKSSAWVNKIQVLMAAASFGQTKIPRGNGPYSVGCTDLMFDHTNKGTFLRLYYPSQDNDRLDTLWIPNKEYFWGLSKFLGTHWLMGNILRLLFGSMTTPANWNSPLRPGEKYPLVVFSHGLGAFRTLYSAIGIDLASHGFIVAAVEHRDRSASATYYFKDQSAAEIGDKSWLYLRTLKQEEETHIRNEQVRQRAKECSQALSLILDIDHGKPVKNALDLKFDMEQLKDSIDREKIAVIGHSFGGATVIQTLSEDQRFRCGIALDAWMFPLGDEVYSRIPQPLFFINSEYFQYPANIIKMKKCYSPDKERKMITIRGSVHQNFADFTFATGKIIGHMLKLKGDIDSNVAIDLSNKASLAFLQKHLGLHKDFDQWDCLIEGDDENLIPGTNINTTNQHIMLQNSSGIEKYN
PP5 primary: PP5 (human) phosphatase inhibition; P53041; purified PP5c, OMFP substrate fluorescence; inhibition, % at 6.7 µM; 320,000 compounds, 0.18% hits;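 active = inhibition above the campaign's mean inhibition across all tested compounds plus 3 SD, cut at about 9.5% in these data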
PAFAH2 FP inh: inhibitors of human PAFAH2; Q99487; recombinant PAFAH2, FP-rhodamine activity probe, fluorescence polarization; inhibition, % at 3.39 µM; 340,000 compounds, 0.99% hits; AID 492956;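 active = inhibition above the mean over all tested compounds plus 3 SD, cut at about 30% in these data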;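 note: inhibitors block probe labeling of enzyme so polarization drops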
PP1 inh: PP1-alpha (human) inhibition in PP5 counter-screen; P62136; purified PP1alpha, OMFP fluorescence; 320,000 compounds, 0.9% hits; inhibition, % at 6.7 µM;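 active = inhibition above the mean inhibition of all tested compounds plus 3 SD, computed separately for each screening campaign, cut at about 15% in these data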
PAFAH1B3 FP inh: inhibitors of human PAFAH1B3; AID 492972; recombinant PAFAH1B3, FP-rhodamine probe, fluorescence polarization; inhibition, % at 3.39 µM; 340,000 compounds, 0.28% hits; Q15102;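 active = inhibition above the screen-wide average of all tested compounds plus 3 SD, cut at about 25% in these data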
Target sequence (Q15102 whole entry, looked up): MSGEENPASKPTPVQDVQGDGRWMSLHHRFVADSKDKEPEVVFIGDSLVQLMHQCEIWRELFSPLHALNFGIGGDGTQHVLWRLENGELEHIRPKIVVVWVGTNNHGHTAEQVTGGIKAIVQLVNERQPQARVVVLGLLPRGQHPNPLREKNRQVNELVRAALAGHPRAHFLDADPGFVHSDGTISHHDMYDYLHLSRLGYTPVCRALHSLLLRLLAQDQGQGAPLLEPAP
PAFAH2 confirm: PAFAH2 (human) inhibition, confirmed. inhibition, % at 3.39 µM. shares compounds with PAFAH2 FP inh. 2,300 compounds, 65% hits. recombinant PAFAH2, FP-rhodamine activity probe, fluorescence polarization. AID 493030;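 active = mean inhibition over three repeats above a set limit taken from the earlier primary screen, cut at about 30% in these data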;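 note: inhibitor blocks binding of rhodamine activity probe so polarization falls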
Each line names hits and unclear results; the compound was inactive in the other large screens (follow-up assays come after a bar, where shown). In the library only some 3.4% were active in any assay of this set; here they are far more common.

Cc1ccc(C(O)Cn2cc([N+](=O)[O-])nc2C)cc1 (stereo not drawn)	none
CC(=O)Nc1c(S(=O)(=O)c2ccccc2)c2nc3ccccc3nc2n1Cc1ccccc1	none
COc1ccc(O)c(/C=C(\C#N)C(=O)Nc2cccnc2)c1	none
O=c1oc(-c2cccs2)nc2sc3c(c12)CCCCC3	none
Cc1ccccc1S(=O)(=O)/N=C(/Nc1nc2ccccc2s1)c1ccccc1	PAFAH2 FP inh 36 (no result: PP5 primary, PP1 inh) | PAFAH2 confirm 30
CC(NC(=O)COC(=O)c1ccco1)c1ccccc1 (stereo not drawn)	PAFAH2 FP inh 32 | PAFAH2 confirm inactive
O=C1CCCN1c1nccs1	none
N#Cc1cc(Cl)c(N2CCOCC2)cc1C#N	none
CC1=NOC(=O)/C1=C\c1ccc(-c2ccc(Cl)c(C(=O)O)c2)o1	PAFAH2 FP inh 49 (no result: pPAFAH inh, PP5 primary, PP1 inh) | PAFAH2 confirm 33
CCOc1ccc(CCNC(=O)COC(=O)/C=C/c2cccc(OC)c2)cc1OCC	none
COc1cc(/C=N/n2c(COc3ccccc3)n[nH]c2=S)cc(Br)c1O	PAFAH2 FP inh 52 | PAFAH2 confirm 38
COc1ccc(CNCc2cccc(Oc3ccccc3)c2)cc1	none
Oc1c(Cl)cc(Cl)cc1C=Nc1ccc(N2CCOCC2)cc1	none
CCCCC1=CC2=C(c3ccco3)C(=O)C(C)(OC(=O)c3ccc(OC)cc3)C(=O)C2=CN1C1CCCC1 (stereo not drawn)	none (no result: PAFAH1B2 inh, PAFAH2 FP inh, PAFAH1B3 FP inh)
COc1ccc(OC)c(/C=C/C(=O)OCC(=O)Nc2ccc(Cl)c(S(=O)(=O)N(C)C)c2)c1	PAFAH2 FP inh 45 | PAFAH2 confirm 42
COc1ccc(C(=O)OCC(=O)c2ccc(S(=O)(=O)N3CCCCC3)cc2)c(OC)c1	none (no result: pPAFAH inh, PP5 primary, PP1 inh)
CCn1c(O)c(N=NC(=O)CNC(=O)/C=C/c2ccccc2)c2ccccc21	none
CC1CCCC(NC(=O)COC(=O)COc2ccccc2Cl)C1C (stereo not drawn)	none
COc1cccc(C(=O)O/N=C2\CCS(=O)(=O)c3sccc32)c1	PAFAH2 FP inh 70 | PAFAH2 confirm 37
CCOC(=O)C1=C(c2ccccc2)NC(=O)NC1c1ccc(N(C)C)cc1 (stereo not drawn)	none
Cc1cccc(C)c1NC(=O)Cn1c(CN2CCCCC2)nc2ccccc2c1=O	none
O=C(NC(Cc1ccccc1)C(=O)O)OCc1ccccc1 (stereo not drawn)	none
CN(C)c1ccc(N/C(=N\S(=O)(=O)c2cccs2)c2ccccc2)cc1	PAFAH2 FP inh 57 | PAFAH2 confirm 54
CCCNC(=O)COC(=O)c1ccc(S(=O)(=O)N2CCCC2)cc1	none
O=C(NCc1ccc2c(c1)OCO2)c1ccc(COc2cc(Cl)ccc2Cl)o1	none
O=[N+]([O-])c1ccccc1S(=O)(=O)Nc1cccc(-c2ccc(N3CCCC3)nn2)c1	PAFAH2 FP inh 109 | PAFAH2 confirm inactive
CC1CCCCN1C(=O)/C(=C\c1ccccc1)c1ccccc1 (stereo not drawn)	PAFAH2 FP inh 38 | PAFAH2 confirm inactive
CCCOc1ccccc1/C=C(\C#N)C(=O)Nc1cccnc1	PAFAH2 FP inh 40 | PAFAH2 confirm inactive
Cc1onc(-c2ccccc2)c1-c1nc2ccccc2c(=O)o1	PAFAH2 FP inh 63 | PAFAH2 confirm 60
Cc1cc(N2CCCC2)ccc1/C=C1\NC(=S)N(C)C1=O	none
COc1ccc(CCNC(=O)COC(=O)c2ccc(C)s2)cc1OC	none
O=C(COC(=O)/C=C/c1cccs1)Nc1ccc2ccccc2c1	PAFAH2 FP inh 56 | PAFAH2 confirm 51
Cc1nc(C)c(C(=O)OCC(=O)Nc2ccccc2SCC#N)s1	PAFAH2 FP inh 43 | PAFAH2 confirm 33
O=C(Cn1c(=O)n(-c2cccc(C(F)(F)F)c2)c(=O)c2sccc21)NCC1CCCO1 (stereo not drawn)	none
COc1cccc(/C=C/C(=O)OCC(=O)NCC2CCCO2)c1OC (stereo not drawn)	PAFAH2 FP inh 51 | PAFAH2 confirm 35
Cc1ccc(S(=O)(=O)Nc2cc(C(=O)O)ccc2N2CCCCC2)cc1	none
COC(=O)c1ccc(NC(=O)COc2ccc(S(=O)(=O)NC(C)C)cc2)cc1	none
O=C(COC(=O)c1ccco1)Nc1ccc(Br)cc1	PAFAH2 FP inh 77 | PAFAH2 confirm 69
O=C(COC(=O)CCCN1C(=O)c2cccc3cccc(c23)C1=O)Nc1cccc(Br)c1	PAFAH2 FP inh 56 | PAFAH2 confirm inactive
Cc1cc(CN2CCOCC2)c(O)c(C2(C)CCCCC2)c1	none
NCC(=O)Nc1ccc(Br)cc1	none
C=COC(=O)NC1CCc2cc(OC)c(OC)c(OC)c2-c2ccc(SC)c(=O)cc21 (stereo not drawn)	none (no result: pPAFAH inh, PP5 primary, PP1 inh)
O=C(COC(=O)c1ccc2c(c1)OCCO2)Nc1cc(S(=O)(=O)N2CCOCC2)ccc1Cl	PAFAH2 FP inh 64 | PAFAH2 confirm 44
CC(=O)N(CCCN1CCOCC1)Cc1ccncc1	none
CC(=O)c1ccccc1NC(=O)COC(=O)/C=C/c1ccc(C)o1	PAFAH2 FP inh 31 | PAFAH2 confirm inactive
Cc1ccccc1-c1nc2sc3c(c2c(=O)o1)CCC3	PAFAH2 FP inh 76 | PAFAH2 confirm 80
CCC(=O)Nc1ccc(C(=O)OCC(=O)c2cccs2)cc1	PAFAH2 FP inh 34 | PAFAH2 confirm 32
Cc1nn(Cc2ccccc2)c(Cl)c1C(=O)OCc1nnc(-c2ccccc2)o1	PAFAH2 FP inh 32 | PAFAH2 confirm inactive
O=C(O)CN=C(NS(=O)(=O)c1ccc(Cl)cc1)c1ccccc1	PAFAH2 FP inh 35 | PAFAH2 confirm inactive
COc1ccc(NC(=O)C2CCCN(S(=O)(=O)c3ccc4[nH]c(=O)ccc4c3)C2)cc1 (stereo not drawn)	none
CCN(CC)S(=O)(=O)c1cc(NC(=O)C2CSC3(C)CCC(=O)N23)ccc1C (stereo not drawn)	none
CN(C)c1ccc(NC(=O)CN2C(=O)CC(c3ccccc3)=Nc3ccccc32)cc1	none
CN(C)c1ccc2c(c1)C(=NO)c1ccccc1-2	none (no result: pPAFAH inh, PP5 primary, PP1 inh)
Cc1cc(/C=N/n2c(COc3ccccc3C)nc3ccccc3c2=O)c(O)c([N+](=O)[O-])c1	none
O=C(COC(=O)/C=C/c1cccc(C(F)(F)F)c1)NC(=O)NC1CCCC1	none (no result: pPAFAH inh, PP5 primary, PP1 inh)
O=c1oc(-c2ccccc2Br)nc2ccccc12	PAFAH2 FP inh 56 | PAFAH2 confirm 31
CCN(CC)S(=O)(=O)c1cccc(-c2n[nH]c(=S)n2/N=C/c2ccc(OC)cc2)c1	none
CC1CCCC(NC(=O)COC(=O)c2cc3ccccc3oc2=O)C1C (stereo not drawn)	PAFAH2 FP inh 37 (no result: PP5 primary, PP1 inh) | PAFAH2 confirm inactive
O=C(O)C(Cc1ccccc1)NS(=O)(=O)c1ccc2c(c1)OCCO2 (stereo not drawn)	none
COc1ccc(C(=O)OCC2CC(c3ccccc3)=NO2)cc1OC (stereo not drawn)	PAFAH2 FP inh 68 | PAFAH2 confirm 60
Cc1nc(C)c(C(=O)OCC(=O)NCc2ccccc2Cl)s1	PAFAH2 FP inh 70 (no result: PP5 primary, PP1 inh) | PAFAH2 confirm 63
O=C(COC(=O)c1ccc2ncsc2c1)Nc1ncc(Cl)cc1Cl	PAFAH2 FP inh 31 | PAFAH2 confirm inactive
